Screening data (PubChem)
Sampled rows, rich in hits. Any-hit rate of the full collection: about 2.4%.
MEKK3 PB1 HTS = raises or lowers MEK5 binding to the human MEKK3 PB1 domain; Q99759; bead-based flow cytometry, Alexa488-MEK5 binding to MEKK3; actives lie on both sides; 0 = blocked by unlabeled MEK5, 100 = vehicle; binding response (% of control), % at 10 µM; 290,000 tested, 1.4% active; AID 1529;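 active = binding response more than 3 SD above or below the average of its plate-row segment, actives on both sides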;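 note: Alexa488 bead fluorescence after subtracting the streptavidin-only scavenger bead signal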
Target sequence (Q99759 whole entry, looked up, the tested form may be a part): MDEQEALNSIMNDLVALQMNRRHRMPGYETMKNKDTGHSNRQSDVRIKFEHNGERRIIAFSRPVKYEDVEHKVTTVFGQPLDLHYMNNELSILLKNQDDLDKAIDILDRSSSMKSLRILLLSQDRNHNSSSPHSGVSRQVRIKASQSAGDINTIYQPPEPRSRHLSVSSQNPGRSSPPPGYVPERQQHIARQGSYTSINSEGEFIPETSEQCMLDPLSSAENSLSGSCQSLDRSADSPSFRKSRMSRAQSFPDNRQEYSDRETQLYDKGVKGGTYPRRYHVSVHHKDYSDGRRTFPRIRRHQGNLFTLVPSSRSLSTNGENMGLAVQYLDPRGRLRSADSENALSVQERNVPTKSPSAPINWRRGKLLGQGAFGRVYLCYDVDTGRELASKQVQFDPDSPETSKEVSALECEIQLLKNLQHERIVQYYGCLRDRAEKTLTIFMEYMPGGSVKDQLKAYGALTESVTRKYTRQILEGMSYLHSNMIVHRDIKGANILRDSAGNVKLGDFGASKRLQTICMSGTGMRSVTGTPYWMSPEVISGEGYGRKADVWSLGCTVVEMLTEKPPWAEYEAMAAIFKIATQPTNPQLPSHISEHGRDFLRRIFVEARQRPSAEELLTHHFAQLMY
Arbovirus inh = blocks arbovirus infection. arbovirus infection cell-based antiviral screen. inhibition, % at 10 µM. 200,000 tested, 0.37% active. AID 1251; in the data active = inhibition above about 30%
MEKK2mut PB1 HTS = signal of MEK5 binding to mutant human MEKK2 PB1 domain; AID 1530; percent response, % at 10 µM; 290,000 tested, 0.35% active; bead flow cytometry, Alexa488-MEK5 binding to MEKK2 mutant; in the data active = percent response above about 24%, passing the limit was not always enough
MEKK2 WT-MEK5 = raises or lowers MEK5 binding to wildtype human MEKK2 PB1 domain; bead flow cytometry, Alexa488-MEK5 binding to MEKK2 WT; actives lie on both sides; binding response (% of control), % at 10 µM; Q9Y2U5; AID 1531; 290,000 tested, 1.1% active; in the data active = binding response below about 67% or above about 130%
Pf gametocyte = kills late stage P. falciparum gametocytes. 150,000 tested, 0.065% active. P. falciparum stage V gametocytes, ATP luminescence, 24 h. inhibition, % at 10.9 µM;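 active = inhibition above the mean plus 3 SD of compounds within the control limits, set per campaign, cut at about 38% in these data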
MEKK2wt confirm = raises or lowers MEK5 binding to wildtype human MEKK2, retest. shares compounds with MEKK3 PB1 HTS. bead flow cytometry, Alexa488-MEK5 binding to MEKK2 WT; actives lie on both sides. binding response (% of control), % at 10 µM. 5,900 tested, 2.4% active. AID 1892; in the data active = binding response below about 16% or above about 210%; inactive = in between
MEKK2mut confirm = signal of MEK5 binding to mutant human MEKK2, retest | shares compounds with MEKK3 PB1 HTS | bead flow cytometry, Alexa488-MEK5 binding to MEKK2 mutant | percent response, % at 10 µM | 5,900 tested, 2% active; in the data active = percent response mostly above about 71%, no sharp cut-off; inactive = mostly below about 38%;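 note: higher means compound restores mutant binding toward wildtype level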
MEKK3-MEK5 inh = MEKK3-MEK5 PB1 inhibition, single concentration confirmation. shares compounds with MEKK3 PB1 HTS. bead flow cytometry, Alexa488-MEK5 binding to MEKK3; active compounds read low. binding response (% of control), % at 10 µM. 5,900 tested, 1.8% active;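 active = binding response below 72% of control, or above a set upper limit, though filed actives all read lower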;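 note: lower values mean stronger disruption of MEK5 binding to MEKK3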
Hits are given with their value; - = inactive; . = no result given; ! = not confirmed by another sample; [ ] = dose if it differs, or a comment.

SMILES	MEKK3 PB1 HTS	Arbovirus inh	MEKK2mut PB1 HTS	MEKK2 WT-MEK5	Pf gametocyte	MEKK2wt confirm	MEKK2mut confirm	MEKK3-MEK5 inh
CCOc1ccc(C(C)C)cc1S(=O)(=O)n1ccnc1C	-	-	-	-	-	.	.	.
O=C(Nc1cccc2ccccc12)NC1Cc2ccccc2C1	73[inhibitor]	.	-	-	-	-	-	-
O=S(=O)(Nc1ccc2ccccc2n1)c1ccc2c(c1)CCO2	-	.	-	-	-	.	.	.
CCOC(=O)c1c(/N=C/c2cc(OC)cc([N+](=O)[O-])c2O)sc(C)c1C	135	-	-	-	.	-	-	-
CC12C=CC3(O1)C(C(=O)N(c1ccccc1)C3C(=O)NC1CCCC1)C2C(N)=O (centres undefined)	20[inhibitor]	-	-	29[inhibitor]	-	-	-	-
COc1ccc(CCNC(=O)CN(c2ccc(OC)c(OC)c2)S(C)(=O)=O)cc1OC	122.0	-	-	-	-	-	-	-
CN(Cc1ccc(Cl)cc1Cl)C(=O)c1cc(=O)c2ccccc2o1	-	.	-	-	.	.	.	.
CCCCCc1cc(=O)oc2c(C(CCN3CCCC3)c3ccc(N(C)C)cc3)c(OC)cc(OC)c12 (centres undefined)	-	.	42	151	-	-	83	-
Cc1csc(-c2cnn(-c3ccccc3)c2NC(=O)c2cccc(C(F)(F)F)c2)n1	131	-	-	-	-	-	-	-
Cc1nn(Cc2ccc(Cl)cc2)c(C)c1NC(=O)CSc1n[nH]c(C)c1[N+](=O)[O-]	142	-	-	-	-	-	-	-
S=C(NCCN(C1CCCCC1)C1CCCC1)Nc1cccc(Cl)c1	-	.	-	134.0	.	-	-	-
COC(=O)c1ccc(C(=O)OC)c(=O)[nH]1	-	.	-	-	.	.	.	.
COc1ccc(-c2nsc3c(SCc4ccccc4)ncnc23)cc1	144	-	-	-	-	-	-	-
O=C(N/N=C/c1ccncc1)c1cccc(S(=O)(=O)Nc2ccc(Cl)cc2)c1	-	.	-	-	-	.	.	.
COC(=O)c1cc(C#N)c(Oc2ccccc2OC)nc1C	-	-	-	-	-	.	.	.
COC(=O)CN1C(=O)C2(OCCCO2)c2ccccc21	-	-	-	-	.	.	.	.
O=C(Nc1cccc(S(=O)(=O)N2CCCCC2)c1)c1ccc2ncsc2c1	-	.	-	59.0[inhibitor]	-	-	-	-
COC(=O)C1=C(C)N(Cc2ccccc2)C(=NCc2ccccc2)N[C@H]1c1cccc(F)c1	-	.	35.0	137.0	-	-	-	-
Cc1ccc(NC(=O)COC(=O)C2(c3ccc(Cl)cc3)CCCC2)cc1	153	-	-	-	-	-	-	-
Cc1ccc2[nH]c(=O)c(COC(=O)C3CCCCC3)cc2c1	129	.	-	-	-	-	-	-
COC(CNC(=O)c1cccc(-n2c(=S)[nH]c3cc(Cl)ccc3c2=O)c1)OC	-	-	-	-	-	.	.	.
C=CCC(CC=C)(NC(=O)c1cccc(C)c1)c1ccccc1	-	-	-	-	-	.	.	.
COc1ccc(Nc2nc3ccccc3nc2C)cc1	2.0[inhibitor]	-	-	3.0[inhibitor]	.	-	-	-
C[C@@H]1CC[C@@]2(O[C@@H](CCO)C[C@@H](O)[C@@H]2O)O1	-	.	-	-	-	.	.	.
CC(C)(c1ccccc1)c1ccc(OCC(O)CN2CCCC2)cc1 (centres undefined)	-	.	-	-	-	.	.	.
SMILES	MEKK3 PB1 HTS	Arbovirus inh	MEKK2mut PB1 HTS	MEKK2 WT-MEK5	Pf gametocyte	MEKK2wt confirm	MEKK2mut confirm	MEKK3-MEK5 inh
C=CCc1cc(Cl)ccc1OCCCn1ccnc1	-	.	-	-	.	.	.	.
CCOC(=O)CCC(=O)NCc1ccc2[nH]c(C)cc2c1	82[inhibitor]	-	-	-	.	-	-	-
Cc1ccsc1/C=C(/C#N)C(=O)NCc1ccccc1	-	-	58	-	-	-	-	-
COC(=O)c1ccc(S(=O)(=O)N2CCCN(Cc3ccccc3)CC2)n1C	-	.	-	-	-	.	.	.
CCc1cc2c(COC(=O)c3cccc(NS(C)(=O)=O)c3)cc(=O)oc2cc1O	-	.	-	-	.	.	.	.
CC(=O)OCC(=O)[C@@]1(O)[C@H](C)C[C@H]2[C@@H]3CCC4=CC(=O)C=C[C@]4(C)[C@@]3(F)[C@@H](O)C[C@@]21C	-	-	-	-	.	.	.	.
CC(=O)Nc1ccc(N2C(=O)c3ccc(C(=O)Nc4nnc(SCc5ccc(F)cc5)s4)cc3C2=O)cc1	-	-	-	-	-	.	.	.
CN1CCC(=C2c3ccccc3CCc3sccc32)CC1	-	-	-	155!	.	-	-	-
COc1cc(C2Nc3ccccc3NC3=C2C(=O)CC(C)(C)C3)cc(OC)c1OC (centres undefined)	-	.	24	-	-	-	-	-
CCc1ccc(NC(=O)Cn2c(=O)n(CCC(=O)NC3CCN(Cc4ccccc4)CC3)c(=O)c3ccccc32)cc1	-	.	-	-	-	.	.	.
COc1ccc(Nc2cc(C)c3cc([N+](=O)[O-])ccc3n2)cc1	-	.	-	-	.	.	.	.
Cc1cccc(CSCc2ccc(C(=O)NC3CCCC3)o2)c1	-	-	-	-	-	.	.	.
CCCNC(=O)c1ccc(COc2ccc(CCC)cc2OC)o1	-	.	-	-	.	.	.	.
CC(=O)c1ccc(S(=O)(=O)N(CCCO)Cc2cc3cc(C)ccc3[nH]c2=O)cc1	-	.	-	-	.	.	.	.
CC(N=C1CC(C)(C)CC(=O)/C1=C(/O)CCCN1C(=O)c2ccccc2C1=O)C(=O)O (centres undefined)	-	-	-	-	-	.	.	.
CCc1nnc(NS(=O)(=O)c2ccc(N=Cc3c(C)[nH]n(-c4ccc(C)c(C)c4)c3=O)cc2)s1	160	-	-	-	-	-	-	-
O=S(=O)(NCc1ccccc1)c1ccccc1Br	-	.	-	-	-	.	.	.
Fc1ccc(COc2ccc(Br)cc2CNCc2ccncc2)cc1	-	-	-	-	-	.	.	.
Clc1ccc(OCCn2ccnc2)c(Cl)c1	-	-	-	-	.	.	.	.
C=CCS/C(N)=N\N=C\c1c(O)ccc2ccccc12	139	.	-	-	-	-	-	-
COc1ccc(Cl)cc1N1CCN(CCNC(=O)Nc2ccccc2C)CC1	.	-	.	.	-	.	.	.
Cc1ccc(-c2c[n+](CC(=O)Nc3nc(-c4ccccc4)cs3)c3n2CCC3)cc1	-	.	-	183	-	-	-	-
CCSC1=N/C(=C\c2ccccc2)C(=O)N1c1ccc(OC)cc1	74[inhibitor]	-	-	-	-	-	-	-
Cc1ccc2nc(N(CCCN(C)C)C(=O)CN3C(=O)c4ccccc4C3=O)sc2c1	-	-	-	-	-	.	.	.
CCOC(=O)c1nc2ccccc2nc1C	143.0	-	-	-	.	-	-	-
